Source: the supplement of paper PMC11150407
Hit rate of the full screen: of about 3,000 compounds, about 45 (2%) showed an effect of 50% or more. This excerpt belongs to a sample that is enriched for strong results.

What follows are compounds tested on MOLM1 and UCSD/AML1 (averaged) (assay: cell viability relative to DMSO control (POC); higher = less growth inhibition). Settings: 1 µM; 72 h.
Method: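 Primary viability screen in the 3q26 EVI1-high AML cell lines MOLM1 and UCSD/AML1, compounds at 1 uM for 72 h. ATP CellTiter-Glo read-out given as percent viable over DMSO control (POC), averaged over duplicates. This mapping covers the TimTec NDL-3000 natural derivative library, whose compounds are identified by TimTec catalogue codes (ST...).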

Point of comparison: `COc1ccc(C(=O)N2CCCc3cccc(OC)c32)cc1OC`, cell viability 90.1%. Against it:
- O=C1C[C@H](n2nc(-c3ccccc3Br)oc2=S)[C@H]2CO[C@@H]1O2 — lower, 55.5%
- O=C1CC(n2c(=O)oc3ccccc32)C2COC1O2 (centres undefined) — lower, 14.7%
- O=C1CC(n2nnnc2-c2ccccc2Cl)C2COC1O2 (centres undefined) — lower, 64.4%
- Cc1ccc2c(O)c([N+](=O)[O-])c(=O)oc2c1 — higher, 103%
- Cn1c(=O)c2c(nc3n2CC(C24CC5CC(CC(C5)C2)C4)=NN3CCO)n(C)c1=O — higher, 106%
- CCOc1cc2c(cc1OCC)C(c1cccc(F)c1F)NCC2 (centres undefined) — lower, 86.1%
- O=C(O)c1cccc(Nc2nc(-c3ccc(Cl)cc3)nc3ccccc23)c1 — lower, 90%
- O=C(O)c1ccccc1-c1c2ccc(=O)c(Br)c-2oc2c(Br)c(O)ccc12 — higher, 103%
- O=C(O)/C=C/c1ccc([N+](=O)[O-])cc1 — higher, 109%
- O=C(/C=C/c1ccc(Cl)cc1Cl)c1cccc2ccccc12 — higher, 95.1%
- O=C(/C=C/c1ccc([N+](=O)[O-])cc1)c1cccc2ccccc12 — lower, 32.8%
- COc1ccc2c(c1)c(CC(=O)NCc1ccccn1)c(C)n2C(=O)c1ccc(Cl)cc1 — lower, 84.5%
- O=C(/C=C/c1ccccc1)c1cc(O)ccc1O — higher, 93.7%
- O=C(/C=C/c1ccccc1)c1ccc(O)cc1 — lower, 2.68%
- O=C(/C=C/c1ccccc1)c1ccc(O)cc1O — higher, 96.7%
- COc1ccc(/C=C(\C#N)C(=O)OC(C)C)c(OC)c1OC — higher, 106%
- O=c1[nH]c(=O)n(C2CC(O)C(CO)O2)cc1C(F)(F)F (centres undefined) — lower, 29.6%
- O=c1[nH]c(=O)n(C2C[C@H](O)[C@@H](CO)O2)cc1I (some centres undefined) — lower, 89.8%
- CC(=O)OC1CC(n2cc(C)c(=O)[nH]c2=O)OC1CO (centres undefined) — higher, 98.2%
- CCOc1ccc2oc(=O)cc(CN3CCNCC3)c2c1 — higher, 90.2%
- CCOc1ccccc1C(=O)NCCc1c(C)[nH]c2ccccc12 — higher, 105%
- COc1ccc(C2c3[nH]c4ccccc4c3CCN2CC(=O)Nc2ccc(C)cc2)cc1 (centres undefined) — lower, 87.2%
- COc1ccc(/C=C/C(=O)c2ccc(O)cc2C)cc1 — lower, 22.5%
- COc1ccc(C(=O)/C=C/c2ccccc2)c(O)c1 — higher, 101%
- O=C(/C=C/c1ccc(O)cc1)c1ccc(O)cc1O — higher, 102%
- COc1ccc2c(c1)c(CC(=O)NCCSc1ccccc1)c(C)n2C(=O)c1ccc(Cl)cc1 — higher, 98.5%
- COc1ccc(C(NS(=O)(=O)c2ccc(C)cc2)c2nccc3cc(OC)c(OC)cc23)cc1OC (centres undefined) — higher, 98.4%
- C=CCN(C(=O)CSc1nc2ccccc2c(=O)[nH]1)c1ccccc1 — lower, 88.4%
- COc1ccc(OC)c(NC(=O)c2cc(OC)c(OC)c(OC)c2)c1 — lower, 85.9%
- C=CCN(C(=O)CSc1nc2c(=O)[nH]cnc2n1-c1ccccc1)c1ccccc1 — higher, 98%
- CCCCCOc1ccc(C2=NOC(=O)/C2=C\c2cc(Cl)ccc2O)cc1 — higher, 92.3%
- Cc1ccc(-n2c(SCc3ccccc3F)nc3c(=O)[nH]cnc32)cc1 — higher, 95.2%
- CC1CCc2nc(S[C@H]3CC(=O)[C@@H]4OC[C@H]3O4)nc(C(F)(F)F)c2C1 (some centres undefined) — lower, 39.9%
- COc1ccc(-c2cc(C(F)(F)F)nc(SC3CC(O)C4OCC3O4)n2)cc1OC (centres undefined) — higher, 98.4%
- COc1ccc(-c2cc(-c3ccc4c(c3)OCO4)[nH]c(=O)c2C#N)cc1 — higher, 97.1%
- CC1(C)C2CCC1(CS(=O)(=O)Nc1ccncc1)C(=O)C2 (centres undefined) — higher, 106%
- COc1cc(C(=O)NCC(C)NC(=O)c2cc(OC)c(OC)c(OC)c2)cc(OC)c1OC (centres undefined) — higher, 99.3%
- CCOc1ccc2oc(=O)cc(CN3CCN(CC(=O)Nc4cc(F)ccc4F)CC3)c2c1 — higher, 98.5%
- CCOC(=O)c1c(C)n(-c2ccccc2)c2cc(Br)c(OC)cc12 — higher, 110%
- CCOC(=O)c1c(CC(C#N)(c2ccccc2)c2ccccc2)n(C)c2cc(Br)c(OC)cc12 — lower, 17.7%
- CCOC(=O)c1c(CSCc2ccccc2)n(-c2ccccc2)c2cc(Br)c(OC)cc12 — higher, 110%
- Cn1c(=O)c2ccccc2n(CC(=O)N2CCc3ccccc3C2)c1=O — higher, 107%
- COc1ccc(NC(=O)CSc2nc3c(=O)[nH]cnc3n2-c2ccc(C)cc2)cc1OC — higher, 92.8%
- Cc1ccc2occ(C)c(=O)c2c1 — higher, 98.5%
- O=C(Cn1c(=O)cc(C(=O)N2CCc3ccccc3C2)c2ccccc21)Nc1ccc(Cl)cc1 — higher, 105%
- N#CC1=C(N)Oc2cc(O)ccc2C1c1cccc(C(F)(F)F)c1 (centres undefined) — lower, 22.1%
- N#CC1=C(N)Oc2[nH]c(=O)[nH]c(=O)c2C1c1ccccc1F (centres undefined) — higher, 94.3%
- N#CC1=C(N)Oc2cc(O)ccc2C1c1ccccc1F (centres undefined) — lower, 13.8%
- N#CC1=C(N)Oc2cc(O)ccc2C1c1cccc([N+](=O)[O-])c1 (centres undefined) — higher, 101%
- N#CC1=C(N)Oc2cc(O)ccc2C1c1ccccc1 (centres undefined) — higher, 104%
- CCc1ccc(C2C(C#N)=C(N)Oc3cc(O)ccc32)cc1 (centres undefined) — higher, 110%
- O=C(O)CNC(=O)c1ccc(Cl)cc1 — higher, 108%
- O=c1c(O)c(-c2ccc(F)cc2)oc2cc(Cl)ccc12 — higher, 100%
